From the supplement of paper PMC11732987, “Enantioselective OTUD7B fragment discovery through chemoproteomics screening and high-throughput optimisation” (Communications Chemistry, 2025)

How the values were obtained:
Experiment in all cases: log2 ratio of Biotin-Ahx-Ub-VS probe labelling (fragment/DMSO); higher = less target engagement (more negative = stronger competition), active = hit call of the paper (q ≤ 0.05, log2 ratio ≤ -1)
Details in all cases: compound concentration: 200 uM; treatment time: 3 h
USP42 = target: T1, USP42 (UniProt Q9H9J4)
T1 sequence (whole entry): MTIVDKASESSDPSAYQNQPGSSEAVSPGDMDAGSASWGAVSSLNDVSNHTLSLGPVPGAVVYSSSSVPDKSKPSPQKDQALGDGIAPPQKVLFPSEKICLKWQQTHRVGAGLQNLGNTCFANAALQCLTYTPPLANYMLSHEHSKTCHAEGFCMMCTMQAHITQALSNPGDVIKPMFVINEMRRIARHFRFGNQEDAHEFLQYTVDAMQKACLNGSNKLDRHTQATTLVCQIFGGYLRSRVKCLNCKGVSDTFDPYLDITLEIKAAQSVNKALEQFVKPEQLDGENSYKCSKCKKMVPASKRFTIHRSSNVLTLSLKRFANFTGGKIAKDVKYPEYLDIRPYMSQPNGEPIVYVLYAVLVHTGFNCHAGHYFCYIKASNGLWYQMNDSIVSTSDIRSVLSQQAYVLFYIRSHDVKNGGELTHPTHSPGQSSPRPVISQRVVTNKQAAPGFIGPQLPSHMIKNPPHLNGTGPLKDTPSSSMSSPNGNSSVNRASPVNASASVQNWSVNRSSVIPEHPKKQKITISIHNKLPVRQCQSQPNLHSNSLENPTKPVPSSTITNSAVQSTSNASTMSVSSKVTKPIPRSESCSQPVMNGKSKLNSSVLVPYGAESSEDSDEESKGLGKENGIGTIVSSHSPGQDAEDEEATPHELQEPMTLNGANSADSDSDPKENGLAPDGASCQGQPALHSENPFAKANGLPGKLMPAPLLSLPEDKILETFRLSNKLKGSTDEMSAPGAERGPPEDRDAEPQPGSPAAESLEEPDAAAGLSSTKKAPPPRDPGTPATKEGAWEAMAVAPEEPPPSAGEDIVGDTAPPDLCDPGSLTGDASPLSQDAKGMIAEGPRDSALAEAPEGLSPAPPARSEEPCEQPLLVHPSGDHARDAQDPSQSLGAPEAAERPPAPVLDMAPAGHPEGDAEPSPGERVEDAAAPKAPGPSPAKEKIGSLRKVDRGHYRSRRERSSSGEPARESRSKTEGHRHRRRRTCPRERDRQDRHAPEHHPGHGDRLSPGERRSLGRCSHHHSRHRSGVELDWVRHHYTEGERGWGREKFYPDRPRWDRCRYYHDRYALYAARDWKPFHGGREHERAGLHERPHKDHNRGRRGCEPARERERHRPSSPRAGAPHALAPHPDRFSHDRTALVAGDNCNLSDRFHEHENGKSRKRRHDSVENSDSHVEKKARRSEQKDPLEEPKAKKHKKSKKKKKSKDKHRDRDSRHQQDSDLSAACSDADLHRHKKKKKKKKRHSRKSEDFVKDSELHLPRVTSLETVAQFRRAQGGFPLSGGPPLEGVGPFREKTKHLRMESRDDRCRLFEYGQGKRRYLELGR
Procedure, shortened: (§1)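 HEK293T lysate (495 µg per sample, in Tris/CHAPS/IGEPAL buffer with protease inhibitors) was exposed in triplicate for 3 h to fragment at 200 µM or to vehicle, then to Biotin-Ahx-Ub-VS at 0.5 µM final for 1 h. Labelled DUBs were enriched on NeutrAvidin, digested with LysC and trypsin, and analysed by diaPASEF LC-MS/MS. Spectronaut label-free quantities were normalised to the global median, and values are average log2 ratios of fragment over vehicle from an unpaired t-test. Only proteins with ≥2 unique peptides were used.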

USP46 = USP46 (UniProt P62068)
USP46, sequence (P62068 whole entry): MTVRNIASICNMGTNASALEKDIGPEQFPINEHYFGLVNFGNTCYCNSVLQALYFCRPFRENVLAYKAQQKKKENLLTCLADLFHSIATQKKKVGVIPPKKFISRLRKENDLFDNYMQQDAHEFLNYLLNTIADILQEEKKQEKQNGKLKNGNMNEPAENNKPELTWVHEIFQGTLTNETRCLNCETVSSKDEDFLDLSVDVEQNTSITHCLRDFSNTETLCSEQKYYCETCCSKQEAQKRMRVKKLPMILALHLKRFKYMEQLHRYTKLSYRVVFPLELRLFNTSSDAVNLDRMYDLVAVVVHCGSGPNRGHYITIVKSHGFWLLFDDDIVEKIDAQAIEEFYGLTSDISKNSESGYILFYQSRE
Procedure, shortened: as §1

USP47 = target: T2, USP47 (UniProt Q96K76)
T2 sequence (whole entry): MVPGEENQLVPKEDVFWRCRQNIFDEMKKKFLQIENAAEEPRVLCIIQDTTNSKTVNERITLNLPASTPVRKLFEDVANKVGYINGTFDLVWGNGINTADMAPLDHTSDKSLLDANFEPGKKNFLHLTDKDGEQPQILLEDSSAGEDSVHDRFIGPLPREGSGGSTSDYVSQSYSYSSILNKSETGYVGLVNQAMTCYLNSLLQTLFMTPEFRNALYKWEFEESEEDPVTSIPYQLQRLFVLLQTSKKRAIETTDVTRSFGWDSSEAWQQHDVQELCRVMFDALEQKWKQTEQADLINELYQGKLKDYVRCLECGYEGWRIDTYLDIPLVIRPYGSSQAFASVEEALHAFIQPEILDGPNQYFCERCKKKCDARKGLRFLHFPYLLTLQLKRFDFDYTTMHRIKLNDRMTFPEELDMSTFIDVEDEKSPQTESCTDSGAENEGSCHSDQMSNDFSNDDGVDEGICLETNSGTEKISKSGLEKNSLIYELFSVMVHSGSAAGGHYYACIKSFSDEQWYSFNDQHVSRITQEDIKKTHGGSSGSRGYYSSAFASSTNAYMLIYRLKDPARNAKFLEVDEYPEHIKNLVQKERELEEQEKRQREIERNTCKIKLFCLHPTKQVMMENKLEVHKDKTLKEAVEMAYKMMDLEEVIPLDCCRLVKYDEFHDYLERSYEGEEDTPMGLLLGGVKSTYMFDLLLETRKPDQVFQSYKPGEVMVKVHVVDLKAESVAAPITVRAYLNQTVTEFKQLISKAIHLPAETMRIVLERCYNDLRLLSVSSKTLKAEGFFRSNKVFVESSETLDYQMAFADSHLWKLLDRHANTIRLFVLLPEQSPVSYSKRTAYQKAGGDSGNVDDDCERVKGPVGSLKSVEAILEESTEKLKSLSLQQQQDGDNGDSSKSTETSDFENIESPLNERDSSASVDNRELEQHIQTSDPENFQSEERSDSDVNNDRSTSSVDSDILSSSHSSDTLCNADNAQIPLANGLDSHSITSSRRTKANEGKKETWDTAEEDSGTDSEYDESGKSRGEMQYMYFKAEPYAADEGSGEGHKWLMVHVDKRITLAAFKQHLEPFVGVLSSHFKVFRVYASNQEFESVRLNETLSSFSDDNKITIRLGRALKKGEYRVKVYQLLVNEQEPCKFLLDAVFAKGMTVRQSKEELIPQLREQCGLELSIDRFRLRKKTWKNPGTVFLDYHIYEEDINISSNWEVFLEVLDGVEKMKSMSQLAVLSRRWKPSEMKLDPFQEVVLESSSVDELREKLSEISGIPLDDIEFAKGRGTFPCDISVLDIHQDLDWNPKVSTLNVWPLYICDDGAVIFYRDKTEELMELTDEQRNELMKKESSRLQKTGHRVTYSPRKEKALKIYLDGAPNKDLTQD
Procedure, shortened: as §1

USP48 = target: T3, USP48 (UniProt Q86UV5)
T3 sequence (whole entry): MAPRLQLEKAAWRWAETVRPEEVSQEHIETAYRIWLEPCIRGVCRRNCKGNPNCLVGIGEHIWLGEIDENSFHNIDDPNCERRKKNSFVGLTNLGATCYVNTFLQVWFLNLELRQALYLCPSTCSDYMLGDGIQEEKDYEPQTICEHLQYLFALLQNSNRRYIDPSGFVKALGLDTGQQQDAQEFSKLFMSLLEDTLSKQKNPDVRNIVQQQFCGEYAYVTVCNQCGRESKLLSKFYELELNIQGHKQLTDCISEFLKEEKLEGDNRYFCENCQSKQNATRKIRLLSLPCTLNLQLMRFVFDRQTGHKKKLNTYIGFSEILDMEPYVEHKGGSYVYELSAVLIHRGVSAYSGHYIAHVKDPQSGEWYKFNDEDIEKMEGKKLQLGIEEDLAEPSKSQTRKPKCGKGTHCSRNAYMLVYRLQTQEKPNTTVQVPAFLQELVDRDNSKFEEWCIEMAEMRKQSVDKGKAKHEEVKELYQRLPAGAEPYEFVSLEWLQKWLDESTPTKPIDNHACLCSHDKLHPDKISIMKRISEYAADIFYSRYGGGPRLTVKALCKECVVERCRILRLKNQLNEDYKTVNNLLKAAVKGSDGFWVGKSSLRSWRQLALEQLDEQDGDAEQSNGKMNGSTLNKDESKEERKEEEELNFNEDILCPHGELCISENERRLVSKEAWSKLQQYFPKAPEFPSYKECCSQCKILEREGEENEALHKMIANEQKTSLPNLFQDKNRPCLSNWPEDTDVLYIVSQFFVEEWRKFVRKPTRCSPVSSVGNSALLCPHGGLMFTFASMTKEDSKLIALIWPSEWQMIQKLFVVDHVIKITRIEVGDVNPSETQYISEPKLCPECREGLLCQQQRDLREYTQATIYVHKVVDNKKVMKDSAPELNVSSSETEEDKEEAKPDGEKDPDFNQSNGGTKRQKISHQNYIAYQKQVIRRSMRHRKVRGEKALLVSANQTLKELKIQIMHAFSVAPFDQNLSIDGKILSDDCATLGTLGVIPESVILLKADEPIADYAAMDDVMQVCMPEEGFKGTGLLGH
Procedure, shortened: as §1

USP5 = target: T4, USP5 (UniProt P45974)
T4 sequence (whole entry): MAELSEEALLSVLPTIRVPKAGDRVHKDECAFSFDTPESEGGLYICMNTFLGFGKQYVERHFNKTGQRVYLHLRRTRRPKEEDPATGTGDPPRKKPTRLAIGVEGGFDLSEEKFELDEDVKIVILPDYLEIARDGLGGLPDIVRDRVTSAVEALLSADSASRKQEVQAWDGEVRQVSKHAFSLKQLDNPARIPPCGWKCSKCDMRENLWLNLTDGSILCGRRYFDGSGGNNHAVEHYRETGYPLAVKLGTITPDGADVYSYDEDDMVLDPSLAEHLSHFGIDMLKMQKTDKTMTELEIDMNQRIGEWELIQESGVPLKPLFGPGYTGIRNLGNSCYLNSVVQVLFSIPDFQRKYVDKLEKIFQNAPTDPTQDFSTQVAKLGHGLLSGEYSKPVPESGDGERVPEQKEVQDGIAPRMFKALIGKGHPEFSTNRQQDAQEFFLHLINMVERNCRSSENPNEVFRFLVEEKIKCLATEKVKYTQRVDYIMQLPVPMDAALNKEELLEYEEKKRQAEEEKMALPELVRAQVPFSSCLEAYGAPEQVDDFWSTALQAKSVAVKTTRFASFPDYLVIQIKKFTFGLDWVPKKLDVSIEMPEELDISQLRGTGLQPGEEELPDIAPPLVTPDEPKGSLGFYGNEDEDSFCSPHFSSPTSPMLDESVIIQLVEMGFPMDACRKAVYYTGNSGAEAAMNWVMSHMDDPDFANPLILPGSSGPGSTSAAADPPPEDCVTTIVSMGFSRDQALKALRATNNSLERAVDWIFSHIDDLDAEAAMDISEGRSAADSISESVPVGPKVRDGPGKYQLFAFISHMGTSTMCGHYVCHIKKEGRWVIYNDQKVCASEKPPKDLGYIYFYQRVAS
Procedure, shortened: as §1

USP54 = USP54 (UniProt Q70EL1)
USP54, sequence (Q70EL1 whole entry): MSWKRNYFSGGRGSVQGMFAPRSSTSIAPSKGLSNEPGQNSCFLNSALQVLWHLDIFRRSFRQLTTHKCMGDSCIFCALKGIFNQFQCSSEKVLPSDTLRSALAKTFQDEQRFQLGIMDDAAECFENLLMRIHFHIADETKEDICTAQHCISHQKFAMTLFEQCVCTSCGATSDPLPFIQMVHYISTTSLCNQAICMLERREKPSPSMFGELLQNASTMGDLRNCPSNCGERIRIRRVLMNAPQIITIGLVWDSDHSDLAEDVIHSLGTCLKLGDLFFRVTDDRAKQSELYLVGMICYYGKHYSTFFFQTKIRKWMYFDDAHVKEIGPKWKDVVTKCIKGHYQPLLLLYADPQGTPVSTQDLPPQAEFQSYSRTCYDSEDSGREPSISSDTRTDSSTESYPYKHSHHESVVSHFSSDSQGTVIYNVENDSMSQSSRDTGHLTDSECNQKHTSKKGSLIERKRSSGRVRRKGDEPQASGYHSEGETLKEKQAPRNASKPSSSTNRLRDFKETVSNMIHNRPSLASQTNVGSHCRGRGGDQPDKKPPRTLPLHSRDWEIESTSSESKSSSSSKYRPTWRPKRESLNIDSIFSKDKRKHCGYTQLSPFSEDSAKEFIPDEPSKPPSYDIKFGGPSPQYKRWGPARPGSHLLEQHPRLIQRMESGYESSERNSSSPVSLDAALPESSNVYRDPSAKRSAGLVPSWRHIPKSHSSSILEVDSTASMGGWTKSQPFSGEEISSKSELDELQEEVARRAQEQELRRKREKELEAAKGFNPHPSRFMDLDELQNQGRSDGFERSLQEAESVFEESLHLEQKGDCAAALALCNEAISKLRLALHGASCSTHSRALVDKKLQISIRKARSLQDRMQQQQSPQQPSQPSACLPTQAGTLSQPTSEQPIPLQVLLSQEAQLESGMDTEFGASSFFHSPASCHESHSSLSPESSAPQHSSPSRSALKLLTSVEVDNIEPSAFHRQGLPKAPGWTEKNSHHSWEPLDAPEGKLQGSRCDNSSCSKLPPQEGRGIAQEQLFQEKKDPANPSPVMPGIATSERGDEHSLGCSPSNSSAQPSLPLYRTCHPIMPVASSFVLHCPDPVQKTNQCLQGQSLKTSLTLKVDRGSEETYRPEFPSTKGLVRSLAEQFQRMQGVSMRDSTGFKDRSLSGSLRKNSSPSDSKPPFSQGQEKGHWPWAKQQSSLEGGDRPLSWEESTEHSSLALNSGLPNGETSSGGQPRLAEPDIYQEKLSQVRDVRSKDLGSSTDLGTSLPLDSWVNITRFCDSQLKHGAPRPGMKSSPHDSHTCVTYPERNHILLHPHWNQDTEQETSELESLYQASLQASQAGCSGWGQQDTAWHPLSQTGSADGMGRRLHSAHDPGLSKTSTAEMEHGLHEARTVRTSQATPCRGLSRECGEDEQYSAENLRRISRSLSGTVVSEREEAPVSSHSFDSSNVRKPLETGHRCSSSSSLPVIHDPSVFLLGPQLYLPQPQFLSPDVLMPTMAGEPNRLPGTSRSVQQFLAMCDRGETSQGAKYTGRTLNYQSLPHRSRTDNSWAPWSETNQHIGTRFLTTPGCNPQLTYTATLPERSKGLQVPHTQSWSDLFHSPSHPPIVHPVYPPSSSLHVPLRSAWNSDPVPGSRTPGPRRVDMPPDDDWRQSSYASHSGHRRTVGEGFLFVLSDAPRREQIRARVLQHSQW
Procedure, shortened: as §1

USP7 = USP7 (UniProt Q93009)
Procedure, shortened: as §1

USP8 = target: T5, USP8 (UniProt P40818)
T5 sequence (whole entry): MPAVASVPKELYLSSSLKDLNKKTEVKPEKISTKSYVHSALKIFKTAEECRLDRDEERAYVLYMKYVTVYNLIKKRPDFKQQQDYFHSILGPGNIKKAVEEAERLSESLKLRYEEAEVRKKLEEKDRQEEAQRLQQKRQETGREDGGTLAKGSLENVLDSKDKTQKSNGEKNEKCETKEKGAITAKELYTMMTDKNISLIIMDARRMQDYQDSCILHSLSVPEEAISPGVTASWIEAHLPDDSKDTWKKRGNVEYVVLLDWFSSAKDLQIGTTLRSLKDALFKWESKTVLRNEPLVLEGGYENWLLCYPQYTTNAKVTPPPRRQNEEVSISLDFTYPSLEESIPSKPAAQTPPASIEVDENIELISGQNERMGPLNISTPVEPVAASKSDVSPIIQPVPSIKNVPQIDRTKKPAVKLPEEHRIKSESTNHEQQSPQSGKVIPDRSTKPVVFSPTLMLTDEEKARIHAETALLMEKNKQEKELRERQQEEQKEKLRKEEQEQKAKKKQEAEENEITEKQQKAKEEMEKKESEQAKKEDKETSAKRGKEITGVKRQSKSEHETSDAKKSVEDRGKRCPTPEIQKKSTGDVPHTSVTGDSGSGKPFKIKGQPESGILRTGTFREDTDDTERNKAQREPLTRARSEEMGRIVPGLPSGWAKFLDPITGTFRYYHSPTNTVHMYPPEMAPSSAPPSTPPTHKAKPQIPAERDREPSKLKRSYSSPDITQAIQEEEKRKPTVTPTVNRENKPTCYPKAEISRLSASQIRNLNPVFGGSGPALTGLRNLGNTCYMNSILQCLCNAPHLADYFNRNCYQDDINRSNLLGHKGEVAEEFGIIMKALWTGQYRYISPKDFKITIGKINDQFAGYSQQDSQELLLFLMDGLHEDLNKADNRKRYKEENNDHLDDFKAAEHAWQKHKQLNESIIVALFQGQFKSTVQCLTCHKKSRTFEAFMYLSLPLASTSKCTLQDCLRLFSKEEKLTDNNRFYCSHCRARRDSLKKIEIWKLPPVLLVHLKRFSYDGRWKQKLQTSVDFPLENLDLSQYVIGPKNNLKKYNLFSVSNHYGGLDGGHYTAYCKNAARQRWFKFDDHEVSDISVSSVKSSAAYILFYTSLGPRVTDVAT
Procedure, shortened: as §1

USP9X = USP9X (UniProt Q93008)
USP9X, sequence (Q93008 whole entry): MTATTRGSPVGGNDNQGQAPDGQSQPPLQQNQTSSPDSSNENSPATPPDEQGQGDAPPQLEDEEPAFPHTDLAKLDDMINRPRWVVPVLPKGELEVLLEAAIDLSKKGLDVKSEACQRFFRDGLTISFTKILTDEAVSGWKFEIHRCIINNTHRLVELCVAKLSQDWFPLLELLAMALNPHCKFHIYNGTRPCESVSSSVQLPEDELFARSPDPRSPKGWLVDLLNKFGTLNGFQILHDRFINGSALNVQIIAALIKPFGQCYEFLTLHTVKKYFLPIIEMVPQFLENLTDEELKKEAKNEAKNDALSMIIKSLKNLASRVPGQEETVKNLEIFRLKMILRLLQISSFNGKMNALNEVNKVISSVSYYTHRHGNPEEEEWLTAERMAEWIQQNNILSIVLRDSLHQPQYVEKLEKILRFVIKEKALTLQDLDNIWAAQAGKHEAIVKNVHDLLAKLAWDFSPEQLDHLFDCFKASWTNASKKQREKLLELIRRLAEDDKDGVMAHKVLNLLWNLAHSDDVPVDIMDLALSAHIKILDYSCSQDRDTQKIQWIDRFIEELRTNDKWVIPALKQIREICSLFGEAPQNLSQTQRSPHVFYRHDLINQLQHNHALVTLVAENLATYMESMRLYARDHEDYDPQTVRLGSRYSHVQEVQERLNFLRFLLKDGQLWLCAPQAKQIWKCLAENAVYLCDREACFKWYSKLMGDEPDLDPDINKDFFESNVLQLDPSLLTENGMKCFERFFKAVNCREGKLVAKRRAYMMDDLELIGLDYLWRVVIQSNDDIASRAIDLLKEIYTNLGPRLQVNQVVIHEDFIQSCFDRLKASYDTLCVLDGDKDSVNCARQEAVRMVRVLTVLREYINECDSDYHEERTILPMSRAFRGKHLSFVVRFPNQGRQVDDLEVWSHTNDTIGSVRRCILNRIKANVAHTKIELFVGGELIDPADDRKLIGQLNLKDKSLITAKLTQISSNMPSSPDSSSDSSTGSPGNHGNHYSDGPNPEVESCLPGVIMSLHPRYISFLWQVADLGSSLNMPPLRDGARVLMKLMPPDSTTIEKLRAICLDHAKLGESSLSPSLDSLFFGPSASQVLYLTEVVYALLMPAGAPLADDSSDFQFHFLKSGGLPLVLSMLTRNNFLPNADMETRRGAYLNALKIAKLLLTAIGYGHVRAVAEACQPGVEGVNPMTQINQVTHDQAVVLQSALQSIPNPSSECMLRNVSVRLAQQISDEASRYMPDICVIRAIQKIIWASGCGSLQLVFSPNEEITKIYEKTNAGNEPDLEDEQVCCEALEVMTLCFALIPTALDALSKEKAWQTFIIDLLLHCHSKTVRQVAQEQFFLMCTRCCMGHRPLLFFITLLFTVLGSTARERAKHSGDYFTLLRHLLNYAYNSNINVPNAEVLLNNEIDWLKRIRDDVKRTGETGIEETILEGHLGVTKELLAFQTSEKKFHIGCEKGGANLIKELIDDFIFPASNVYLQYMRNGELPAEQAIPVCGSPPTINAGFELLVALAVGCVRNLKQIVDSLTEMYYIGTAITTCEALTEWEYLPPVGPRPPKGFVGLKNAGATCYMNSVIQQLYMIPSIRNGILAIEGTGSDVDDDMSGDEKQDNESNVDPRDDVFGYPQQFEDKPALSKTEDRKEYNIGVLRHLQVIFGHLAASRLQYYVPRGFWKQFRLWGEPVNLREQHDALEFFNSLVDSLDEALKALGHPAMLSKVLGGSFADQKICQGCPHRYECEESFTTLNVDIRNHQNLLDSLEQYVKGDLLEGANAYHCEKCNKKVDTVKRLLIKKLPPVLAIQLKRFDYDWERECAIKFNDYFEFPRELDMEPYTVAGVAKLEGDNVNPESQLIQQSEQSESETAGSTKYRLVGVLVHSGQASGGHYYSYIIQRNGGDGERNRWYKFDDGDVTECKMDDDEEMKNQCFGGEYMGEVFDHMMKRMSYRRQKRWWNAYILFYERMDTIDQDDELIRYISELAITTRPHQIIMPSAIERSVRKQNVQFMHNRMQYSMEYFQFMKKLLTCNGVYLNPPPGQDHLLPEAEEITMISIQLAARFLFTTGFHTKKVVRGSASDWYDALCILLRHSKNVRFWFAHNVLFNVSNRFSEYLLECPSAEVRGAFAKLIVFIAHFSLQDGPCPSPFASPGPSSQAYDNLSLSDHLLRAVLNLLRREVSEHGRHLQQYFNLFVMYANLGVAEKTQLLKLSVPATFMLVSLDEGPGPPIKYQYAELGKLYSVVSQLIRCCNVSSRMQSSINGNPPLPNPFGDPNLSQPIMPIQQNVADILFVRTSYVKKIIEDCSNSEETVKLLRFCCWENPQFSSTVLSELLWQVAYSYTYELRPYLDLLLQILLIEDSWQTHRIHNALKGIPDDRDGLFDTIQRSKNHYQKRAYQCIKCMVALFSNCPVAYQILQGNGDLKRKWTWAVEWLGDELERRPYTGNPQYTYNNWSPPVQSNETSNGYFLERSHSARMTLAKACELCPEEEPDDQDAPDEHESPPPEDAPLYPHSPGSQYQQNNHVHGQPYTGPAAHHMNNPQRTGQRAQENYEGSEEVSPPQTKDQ
Procedure, shortened: as §1

UniProt O00487 = target: UniProt O00487
UniProt O00487, sequence (O00487 whole entry): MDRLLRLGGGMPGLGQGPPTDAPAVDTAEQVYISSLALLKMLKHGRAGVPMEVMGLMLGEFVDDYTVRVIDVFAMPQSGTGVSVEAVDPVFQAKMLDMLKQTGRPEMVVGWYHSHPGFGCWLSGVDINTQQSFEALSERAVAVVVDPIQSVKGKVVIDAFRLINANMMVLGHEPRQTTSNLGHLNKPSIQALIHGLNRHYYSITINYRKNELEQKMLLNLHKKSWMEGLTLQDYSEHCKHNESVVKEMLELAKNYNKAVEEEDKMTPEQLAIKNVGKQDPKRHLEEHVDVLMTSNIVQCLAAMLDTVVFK
Procedure, shortened: as §1

Measured: log2 ratio of Biotin-Ahx-Ub-VS probe labelling

CN(C)C(=O)c1ccc(NC(=O)CCl)cc1
inactive: USP42 -0.0444 | USP46 -0.0105 | USP47 -0.38 | USP48 -0.84 | USP5 0.14 | USP54 -0.408 | USP7 -0.0714 | USP8 -0.446 | USP9X -0.0881 | UniProt O00487 -0.0189
